Results on eleven compounds are retold here after PubChem BioAssay (EPA / NIEHS).

For assay [1], the target named is Muscarinic acetylcholine receptor M3 (Homo sapiens) (UniProt P20309). Briefly: NVS_GPCR_hM3: NovaScreen (NVS) G Protein-Coupled Receptor Assay for human Muscarinic, M3 Receptor (AID 2283272). The essentials:
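Radioligand displacement binding on human M3 receptor in CHO-derived membranes, 1 h incubation, filter-based scintillation counting. Primary screen in duplicate at 25 uM; actives followed up in concentration series; loss of signal versus DMSO.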

In assay [2] the target is human Muscarinic, M4 Receptor, CHRM4 (gene 1132) (UniProt P08173). Briefly: NVS_GPCR_hM4: NovaScreen (NVS) G Protein-Coupled Receptor Assay for human Muscarinic, M4 Receptor (AID 2283274). Put shortly: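 Filter-based scintillation counting of radioligand bound to CHO-expressed human M4 preparations after 1 h; loss of signal fitted versus DMSO. Initial duplicate testing at 25 uM, concentration-response follow-up for actives.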
Chain of human Muscarinic, M4 Receptor, CHRM4 (gene 1132) (P08173 whole entry, looked up): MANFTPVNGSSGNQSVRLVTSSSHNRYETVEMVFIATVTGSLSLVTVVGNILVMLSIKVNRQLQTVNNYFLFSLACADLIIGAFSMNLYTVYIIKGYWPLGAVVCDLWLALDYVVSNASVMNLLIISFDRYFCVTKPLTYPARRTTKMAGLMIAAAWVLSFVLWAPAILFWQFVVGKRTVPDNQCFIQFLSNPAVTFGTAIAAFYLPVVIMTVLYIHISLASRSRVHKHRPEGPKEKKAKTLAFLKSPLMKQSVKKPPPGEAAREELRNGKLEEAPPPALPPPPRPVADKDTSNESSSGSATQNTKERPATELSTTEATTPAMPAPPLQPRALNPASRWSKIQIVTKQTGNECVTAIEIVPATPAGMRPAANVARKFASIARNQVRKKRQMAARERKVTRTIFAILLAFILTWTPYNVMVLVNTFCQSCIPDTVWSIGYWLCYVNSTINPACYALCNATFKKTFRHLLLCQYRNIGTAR

Assay [3] has as its target human Opioid Receptor Delta 1 (Opiate D1), OPRD1 (gene 4985) (UniProt P41143). Briefly: NVS_GPCR_hOpiate_D1: NovaScreen (NVS) G Protein-Coupled Receptor Assay for human Opioid Receptor Delta 1 (Opiate D1) (AID 2283280). The essentials:
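Membrane preparations from CHO cells bearing the human receptor were incubated 1 h with test chemical, and bound radioligand was counted after filtration. Actives from 25 uM duplicate screening were retested in concentration-response.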

The target of assay [4] is human Opioid Receptor Mu (Opiate Mu), OPRM1 (gene 4988) (UniProt P35372). Briefly: NVS_GPCR_hOpiate_mu: NovaScreen (NVS) G Protein-Coupled Receptor Assay for human Opioid Receptor Mu (Opiate Mu) (AID 2283290).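 Also: hits lower bound tracer signal versus DMSO meaning displacement of the ligand.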 Put shortly:
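Primary screen in duplicate at 25 uM, with actives followed in concentration series. CHO-derived receptor membranes, cell-free; bound radioligand read by scintillation counting after filtration at 2.5 h, decrease scored against DMSO.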

For assay [5], the target named is Muscarinic acetylcholine receptor M2 (Homo sapiens) (UniProt P08172). Briefly: NVS_GPCR_hM2: NovaScreen (NVS) G Protein-Coupled Receptor Assay for human Muscarinic, M2 Receptor (AID 2283273). Put shortly: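 Radioligand competition binding, cell-free, receptor from CHO; 1 h incubation; scintillation detection. Primary testing at 25 uM in duplicate.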
Chain of Muscarinic acetylcholine receptor M2 (Homo sapiens) (P08172 whole entry, looked up): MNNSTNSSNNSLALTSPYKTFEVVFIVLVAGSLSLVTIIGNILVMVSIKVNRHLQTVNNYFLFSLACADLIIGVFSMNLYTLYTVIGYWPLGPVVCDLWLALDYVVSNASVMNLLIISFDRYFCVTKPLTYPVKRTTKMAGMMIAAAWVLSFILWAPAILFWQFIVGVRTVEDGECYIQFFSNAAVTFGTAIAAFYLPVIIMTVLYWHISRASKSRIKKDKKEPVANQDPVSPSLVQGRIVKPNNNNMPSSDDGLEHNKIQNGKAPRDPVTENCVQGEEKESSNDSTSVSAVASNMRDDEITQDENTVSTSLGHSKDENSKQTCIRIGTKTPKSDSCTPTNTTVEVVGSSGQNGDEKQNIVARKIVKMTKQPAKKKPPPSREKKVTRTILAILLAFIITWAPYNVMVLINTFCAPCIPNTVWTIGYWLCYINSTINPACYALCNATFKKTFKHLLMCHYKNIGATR
In assay [6] the target is Muscarinic acetylcholine receptor M5 (Homo sapiens) (UniProt P08912). Briefly: NVS_GPCR_hM5: NovaScreen (NVS) G Protein-Coupled Receptor Assay for human Muscarinic, M5 Receptor (AID 2283275). The essentials:
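Chemicals passing a primary duplicate screen at 25 uM were run as singleton concentration series, maximum 50 uM. Displacement of a specific radioligand from CHO-extracted receptor was read by filter scintillation after 1 h, relative to DMSO.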

For assay [7], the target named is human Vasopressin 1A Receptor (V1A), AVPR1A (gene 552) (UniProt P37288). Briefly: NVS_GPCR_hV1A: NovaScreen (NVS) G Protein-Coupled Receptor Assay for human Vasopressin 1A Receptor (V1A) (AID 2283284). Put shortly: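 Single-concentration duplicate screen at 25 uM, with concentration-response follow-up (top 50 uM) for actives. The assay measured displacement of a radioligand from human platelet-derived receptor after 1.5 h, detected by filtration and scintillation counting.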

For assay [8], the target named is Muscarinic acetylcholine receptor M1 (Homo sapiens) (UniProt P11229). Briefly: NVS_GPCR_hM1: NovaScreen (NVS) G Protein-Coupled Receptor Assay for human Muscarinic, M1 Receptor (AID 2283270). The essentials:
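Actives from a duplicate 25 uM single-point screen were retested in concentration series. Binding measured as displacement of a radioligand from CHO-derived receptor preparation, 1 h incubation, filtration and scintillation counting, analysed as signal loss against DMSO.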

In assay [9] the target is human Leukotriene B4 Receptor 1 (LTB4-BLT1), LTB4R (gene 1241) (UniProt Q15722). Briefly: NVS_GPCR_hLTB4_BLT1: NovaScreen (NVS) G Protein-Coupled Receptor Assay for human Leukotriene B4 Receptor 1 (LTB4-BLT1) (AID 2283271). Put shortly:
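Cell-free human neutrophil receptor preparation, 1 h exposure, radioligand binding read by filter scintillation counting. Single 25 uM duplicate screen, then concentration series topping at 50 uM; binding loss scored against DMSO baseline.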

In assay [10] the target is Neuropeptide Y receptor type 2 (Homo sapiens) (UniProt P49146). Briefly: NVS_GPCR_hNPY2: NovaScreen (NVS) G Protein-Coupled Receptor Assay for human Neuropeptide Receptor Y2 (NPY2) (AID 2283277). The essentials: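 Chemicals were first tested in duplicate at 25 uM, then actives in singleton concentration series to 50 uM. Tracer binding to SK-N-MC-derived protein measured cell-free after 1 h via filter scintillation; signal loss relative to DMSO.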
Chain of Neuropeptide Y receptor type 2 (Homo sapiens) (P49146 whole entry, looked up): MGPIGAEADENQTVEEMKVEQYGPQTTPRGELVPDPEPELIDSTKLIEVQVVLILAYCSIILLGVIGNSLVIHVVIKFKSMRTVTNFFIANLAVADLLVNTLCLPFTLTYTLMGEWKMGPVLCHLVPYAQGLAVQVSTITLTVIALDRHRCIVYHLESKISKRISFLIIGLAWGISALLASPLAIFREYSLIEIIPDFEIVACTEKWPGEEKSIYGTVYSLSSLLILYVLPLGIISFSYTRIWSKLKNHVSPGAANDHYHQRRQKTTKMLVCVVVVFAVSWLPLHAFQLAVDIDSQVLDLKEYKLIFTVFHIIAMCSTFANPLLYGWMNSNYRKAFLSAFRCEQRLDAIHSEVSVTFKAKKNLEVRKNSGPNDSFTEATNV

For assay [11], the target named is guinea pig Bradykinin Receptor B2 (BK2), BDKRB2 (gene 100135486) (UniProt O70526). Briefly: NVS_GPCR_gBK2: NovaScreen (NVS) G Protein-Coupled Receptor Assay for guinea pig Bradykinin Receptor B2 (BK2) (AID 2283292). The essentials: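 Guinea pig ileum membrane preparation incubated 1 h with radioligand and test chemical; bound counts measured after filtration. Primary duplicate screening at 25 uM, then singleton concentration series with a 50 uM top dose; DMSO as baseline.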
Chain of guinea pig Bradykinin Receptor B2 (BK2), BDKRB2 (gene 100135486) (O70526 whole entry, looked up): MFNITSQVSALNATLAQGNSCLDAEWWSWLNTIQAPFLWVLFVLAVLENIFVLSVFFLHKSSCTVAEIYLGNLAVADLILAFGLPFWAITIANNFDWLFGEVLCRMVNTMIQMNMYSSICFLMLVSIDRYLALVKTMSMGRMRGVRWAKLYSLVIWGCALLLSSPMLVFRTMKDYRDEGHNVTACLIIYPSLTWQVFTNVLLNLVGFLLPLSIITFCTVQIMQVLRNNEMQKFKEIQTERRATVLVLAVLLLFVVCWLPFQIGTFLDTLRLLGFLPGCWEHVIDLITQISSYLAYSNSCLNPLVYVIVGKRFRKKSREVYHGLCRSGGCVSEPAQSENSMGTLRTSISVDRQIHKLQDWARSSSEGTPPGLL

Assay [12] concerns the target mouse Cholecystokinin, CCK1 Receptor (CCKA), Cckar (gene 12425) (UniProt O08786). Briefly: NVS_GPCR_mCCKAPeripheral: NovaScreen (NVS) G Protein-Coupled Receptor Assay for mouse Cholecystokinin, CCK1 Receptor (CCKA) (AID 2283285). Put shortly:
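Chemicals were first screened in duplicate at 25 uM, with those meeting threshold (e.g., 30% inhibition) retested in singleton concentration series to 50 uM maximum. Binding of radioligand to mouse pancreatic membranes was read after 2 h by filtration and scintillation counting.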

For assay [13], the system named is rabbit Platelet Activating Factor Receptor (PAF), gene 100354046. Briefly: NVS_GPCR_rabPAF: NovaScreen (NVS) G Protein-Coupled Receptor Assay for rabbit Platelet Activating Factor Receptor (PAF) (AID 2283287). Put shortly:
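Rabbit platelet membrane preparation; radioligand displacement read by filter-based scintillation counting 1 h after dosing, loss of signal versus DMSO. Primary screen in duplicate at 25 uM, actives followed up in concentration series.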

Assay [14] concerns the target human Neuropeptide Receptor Y1 (NPY1), NPY1R (gene 4886) (UniProt P25929). Briefly: NVS_GPCR_hNPY1: NovaScreen (NVS) G Protein-Coupled Receptor Assay for human Neuropeptide Receptor Y1 (NPY1) (AID 2283276). Put shortly:
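Displacement of specific radioligand from NPY1 receptor of SK-N-MC origin, read by filtration and scintillation after 1 h. Compounds first tested at 25 uM in duplicate, then actives in concentration series; signal loss relative to DMSO.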

The target of assay [15] is human Orphanin, Opioid Related Nociceptin Receptor 1 (ORL1), OPRL1 (gene 4987) (UniProt P41146). Briefly: NVS_GPCR_hORL1: NovaScreen (NVS) G Protein-Coupled Receptor Assay for human Orphanin, Opioid Related Nociceptin Receptor 1 (ORL1) (AID 2283283). The essentials: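 Cell-free binding using HEK293-derived receptor protein: radioligand displacement measured by filter scintillation 1 hour after dosing. Primary testing at 25 uM in duplicate, followed by singleton concentration series up to 50 uM; DMSO served as negative control.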

Assay [16] concerns 5-hydroxytryptamine receptor 2C (pig). Briefly: NVS_GPCR_p5HT2C: NovaScreen (NVS) G Protein-Coupled Receptor Assay for pig Serotonin, 5-Hydroxytryptamine Receptor 2C (5HT2C) (AID 2283288). Put shortly: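 Radioligand displacement on membranes from pig choroid plexus, detected by filter scintillation counting after 1 h. Tested first at a single 25 uM in duplicate, then in concentration-response for actives; DMSO served as baseline.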

In assay [17] the target is mouse Cholecystokinin, CCK2 Receptor (CCKB), Cckbr (gene 12426) (UniProt P56481). Briefly: NVS_GPCR_mCKKBCentral: NovaScreen (NVS) G Protein-Coupled Receptor Assay for mouse Cholecystokinin, CCK2 Receptor (CCKB) (AID 2283293). The essentials: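 Mouse forebrain membrane preparation incubated 2 h with chemical and radioligand; bound radioactivity counted after filtration. Single-concentration duplicate screen at 25 uM, then concentration series to 50 uM max for hits, DMSO as baseline.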

Inconclusive results are not listed. Activity calls are given as the source filed them. The calls were made as follows: active = hit-call score of the fitted dose curve at least 0.9, where 1 is the maximum; inconclusive = response in the unintended direction; inactive = score below 0.9.

Chain of human Opioid Receptor Mu (Opiate Mu), OPRM1 (gene 4988) (P35372 whole entry, looked up): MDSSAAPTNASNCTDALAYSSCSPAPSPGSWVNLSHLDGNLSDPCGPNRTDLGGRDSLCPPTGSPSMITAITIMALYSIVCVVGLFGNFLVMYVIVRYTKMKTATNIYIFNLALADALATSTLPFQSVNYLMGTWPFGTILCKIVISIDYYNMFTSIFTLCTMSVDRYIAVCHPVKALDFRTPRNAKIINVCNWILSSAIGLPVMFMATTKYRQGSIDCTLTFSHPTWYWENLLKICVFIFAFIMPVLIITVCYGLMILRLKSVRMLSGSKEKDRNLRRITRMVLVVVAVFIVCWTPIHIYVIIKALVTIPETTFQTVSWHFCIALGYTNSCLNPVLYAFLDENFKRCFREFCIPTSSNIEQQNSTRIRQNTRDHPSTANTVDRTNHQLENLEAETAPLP
Chain of human Leukotriene B4 Receptor 1 (LTB4-BLT1), LTB4R (gene 1241) (Q15722 whole entry, looked up): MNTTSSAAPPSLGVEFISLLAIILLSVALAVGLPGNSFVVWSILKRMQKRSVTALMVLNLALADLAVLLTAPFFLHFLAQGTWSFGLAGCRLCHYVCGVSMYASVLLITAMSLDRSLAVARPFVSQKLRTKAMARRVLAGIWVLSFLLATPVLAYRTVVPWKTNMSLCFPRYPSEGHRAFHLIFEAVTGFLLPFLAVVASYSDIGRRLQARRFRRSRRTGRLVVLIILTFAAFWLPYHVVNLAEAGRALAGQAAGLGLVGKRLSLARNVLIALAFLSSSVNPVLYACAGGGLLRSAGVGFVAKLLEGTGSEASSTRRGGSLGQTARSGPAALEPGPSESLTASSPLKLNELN
Chain of human Opioid Receptor Delta 1 (Opiate D1), OPRD1 (gene 4985) (P41143 whole entry, looked up): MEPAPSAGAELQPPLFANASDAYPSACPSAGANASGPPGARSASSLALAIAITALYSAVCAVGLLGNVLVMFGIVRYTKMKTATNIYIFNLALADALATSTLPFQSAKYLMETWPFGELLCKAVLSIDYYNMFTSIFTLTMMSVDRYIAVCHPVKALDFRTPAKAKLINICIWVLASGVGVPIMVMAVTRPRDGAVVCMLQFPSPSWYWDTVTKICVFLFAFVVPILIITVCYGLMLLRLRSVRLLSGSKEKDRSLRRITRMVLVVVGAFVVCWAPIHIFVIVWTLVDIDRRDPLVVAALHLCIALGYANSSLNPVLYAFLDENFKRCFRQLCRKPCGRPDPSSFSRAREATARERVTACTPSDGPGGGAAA
Chain of Muscarinic acetylcholine receptor M5 (Homo sapiens) (P08912 whole entry, looked up): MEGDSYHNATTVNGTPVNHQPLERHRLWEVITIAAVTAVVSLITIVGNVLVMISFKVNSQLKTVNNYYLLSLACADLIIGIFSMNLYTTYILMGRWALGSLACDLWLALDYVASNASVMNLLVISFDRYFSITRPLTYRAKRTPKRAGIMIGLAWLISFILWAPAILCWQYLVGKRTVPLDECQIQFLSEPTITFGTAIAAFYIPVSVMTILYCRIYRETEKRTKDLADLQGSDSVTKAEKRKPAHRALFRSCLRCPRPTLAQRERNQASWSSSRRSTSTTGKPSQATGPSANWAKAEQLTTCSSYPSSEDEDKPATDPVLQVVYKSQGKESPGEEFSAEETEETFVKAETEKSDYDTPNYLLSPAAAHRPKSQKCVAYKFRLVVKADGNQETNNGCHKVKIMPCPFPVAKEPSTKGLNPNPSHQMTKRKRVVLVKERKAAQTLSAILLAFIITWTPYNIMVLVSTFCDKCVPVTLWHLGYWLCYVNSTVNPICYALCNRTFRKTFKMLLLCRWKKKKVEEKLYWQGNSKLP
Chain of Muscarinic acetylcholine receptor M1 (Homo sapiens) (P11229 whole entry, looked up): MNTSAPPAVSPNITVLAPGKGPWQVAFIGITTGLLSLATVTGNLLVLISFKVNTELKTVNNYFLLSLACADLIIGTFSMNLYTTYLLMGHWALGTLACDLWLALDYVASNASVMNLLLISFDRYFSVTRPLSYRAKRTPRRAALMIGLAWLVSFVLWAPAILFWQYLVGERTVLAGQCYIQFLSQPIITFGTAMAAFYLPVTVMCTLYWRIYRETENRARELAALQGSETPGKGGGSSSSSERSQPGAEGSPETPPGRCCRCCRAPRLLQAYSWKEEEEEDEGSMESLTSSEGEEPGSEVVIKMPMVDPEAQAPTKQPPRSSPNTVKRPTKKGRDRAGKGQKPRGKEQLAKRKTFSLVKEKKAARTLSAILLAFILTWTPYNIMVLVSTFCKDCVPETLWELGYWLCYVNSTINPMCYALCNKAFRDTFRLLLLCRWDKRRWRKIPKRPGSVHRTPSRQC
Chain of mouse Cholecystokinin, CCK1 Receptor (CCKA), Cckar (gene 12425) (O08786 whole entry, looked up): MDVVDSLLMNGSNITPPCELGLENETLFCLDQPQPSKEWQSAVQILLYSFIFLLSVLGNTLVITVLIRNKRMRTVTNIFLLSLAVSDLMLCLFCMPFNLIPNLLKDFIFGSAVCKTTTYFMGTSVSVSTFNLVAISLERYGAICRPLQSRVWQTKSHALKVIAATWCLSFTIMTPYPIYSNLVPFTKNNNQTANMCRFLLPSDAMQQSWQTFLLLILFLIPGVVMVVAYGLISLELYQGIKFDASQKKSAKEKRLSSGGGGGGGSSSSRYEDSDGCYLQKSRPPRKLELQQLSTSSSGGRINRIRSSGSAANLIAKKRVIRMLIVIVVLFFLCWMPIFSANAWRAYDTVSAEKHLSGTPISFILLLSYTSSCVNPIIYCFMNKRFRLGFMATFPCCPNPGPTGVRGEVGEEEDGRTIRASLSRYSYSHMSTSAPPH
Chain of Muscarinic acetylcholine receptor M3 (Homo sapiens) (P20309 whole entry, looked up): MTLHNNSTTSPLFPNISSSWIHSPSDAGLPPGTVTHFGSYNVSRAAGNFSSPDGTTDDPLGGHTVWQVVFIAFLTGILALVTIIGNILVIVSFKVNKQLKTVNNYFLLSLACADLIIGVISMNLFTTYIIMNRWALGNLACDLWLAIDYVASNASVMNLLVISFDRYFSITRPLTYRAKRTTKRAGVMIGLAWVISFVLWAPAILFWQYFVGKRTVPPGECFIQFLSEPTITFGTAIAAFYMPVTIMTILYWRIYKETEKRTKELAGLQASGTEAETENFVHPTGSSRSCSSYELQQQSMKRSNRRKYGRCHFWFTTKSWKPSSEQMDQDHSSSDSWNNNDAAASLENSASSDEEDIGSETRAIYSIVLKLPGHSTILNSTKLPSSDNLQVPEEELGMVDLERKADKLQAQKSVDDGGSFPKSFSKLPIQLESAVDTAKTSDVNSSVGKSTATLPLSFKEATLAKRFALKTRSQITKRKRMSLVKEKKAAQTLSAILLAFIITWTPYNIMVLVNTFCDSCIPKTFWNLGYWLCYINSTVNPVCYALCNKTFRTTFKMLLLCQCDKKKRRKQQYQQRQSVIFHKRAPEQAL

With `CCCCCCCCOC(=O)c1cc(O)c(O)c(O)c1`, the compound was classed as inactive in assay [1]. Besides, the half-maximal activity concentration (AC50) was 8.67 µM (active) in [2], 16.4 µM (active) in [3] and 18 µM (active) in assay [4].
Consider `c1ccc(C[n+]2cccc3ccccc32)cc1`, for which the AC50 was 25 µM (active) in [1], 9.2 µM (active) in [5], 16.8 µM (active) in assay [2] and 11.8 µM (active) in [6]. Besides, the result in assay [7] was inactive.
`Clc1cc(Cl)c2c(c1)N=C1CCCCCN1C2`: the concentration at half-maximal activity (AC50) in [8] is 2.74 µM (active); in assay [1], 2.09 µM (active); in assay [5] it was 1.17 µM (active); in assay [2], 1.71 µM (active); in assay [6], 2.01 µM (active).
As for `COc1ccc2cc(S(=O)(=O)N[C@H](CC(=O)N[C@H](Cc3ccc(CN4[C@H](C)CCC[C@@H]4C)cc3)C(=O)N(C)C(C)C)c3ccc4c(c3)OCO4)ccc2c1`, the AC50 was 3.51 µM (active) in assay [8]; 11.6 µM (active) in [9]; 14.2 µM (active) in [1]; 0.535 µM (active) in [5]; 2.44 µM (active) in assay [2]; 4.37 µM (active) in [6]. For the same compound, the concentration at half-maximal activity (AC50) in assay [10] is 2.17 µM (active); in [4], 8.69 µM (active); in [11], 13.8 µM (active).
In the case of `Cc1cc(F)ccc1-c1cc(N2CC[C@@H](O)[C@H]2CO)ncc1N(C)C(=O)C(C)(C)c1cc(C(F)(F)F)cc(C(F)(F)F)c1`, the AC50 is 15 µM (active) in assay [6], 15.8 µM (active) in [3], 4.08 µM (active) in assay [12] and 1.38 µM (active) in assay [13].
Regarding `CCCCCCCCN(C)CCCCCCCC`, the compound was called inactive in [2].
As to `CC(C)(C)c1csc(-c2cc3cc(OCc4ccccc4CC(=O)O)ccc3o2)n1`, the compound was classed as inactive in assay [9], in assay [3] and in assay [12].
For the compound `O=C1c2ccccc2C(=O)N1CCc1noc(-c2ccc(CN3CCCCCC3)s2)n1`, the AC50 is 7.52 µM (active) in [8]; 3.96 µM (active) in assay [1]; 2.83 µM (active) in assay [5]; 7.92 µM (active) in assay [2]; 7.99 µM (active) in [6]; 3.11 µM (active) in assay [13]. The compound was classed as inactive in assay [9].
Consider `Cc1oc2c(NC(=O)c3c(Cl)cccc3Cl)cccc2c1C(C)(C)O`, for which the AC50 in assay [9] is 11.7 µM (active); in assay [13], 5.98 µM (active).
As to `CN(C)c1ccc(C(=C2C=CC(=[N+](C)C)C=C2)c2ccc(N(C)C)cc2)cc1`, the AC50 is 8.85 µM (active) in assay [9]; 0.939 µM (active) in assay [5]; 0.863 µM (active) in assay [2]; 0.861 µM (active) in assay [6]; 13.3 µM (active) in assay [14]; 16.6 µM (active) in [10]. The AC50 in [3] was 8.5 µM (active); in [15], 21.8 µM (active); in [12] it was 10.8 µM (active); in assay [16], 18.5 µM (active); in assay [4] it was 2.5 µM (active); in assay [11] it was 12.3 µM (active). Further, the AC50 in [17] is 10.3 µM (active).
Consider `Cc1occc1C(=O)Nc1ccc(C(=O)N2CCC(F)(F)/C(=C\C(=O)N3CCC(N4CCCCC4)CC3)c3ccccc32)cc1`, for which the half-maximal activity concentration (AC50) in [5] was 4.43 µM (active); in assay [2], 7.11 µM (active); in assay [6], 5.91 µM (active); in [7] it was 0.00237 µM (active); in [13], 2.76 µM (active). For the same compound, in assay [16], the outcome was inactive.
